Test results: the supplement of paper PMC12669032

Key:
Test in all cases: growth AUC relative to DMSO control (median of replicates) (fraction); higher = more growth (less inhibition), active = hit call of the paper
Conditions in all cases: 20 µM; 24 h;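 active = AUC reduced over 20% with Padj below 0.05 in at least 2 of 3 replicates; inactive = otherwise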
[1] = system: Coprococcus comes
Method in brief: (§1)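 Area under the growth curve was normalised to the plate median of solvent-only wells, or to row and column medians on the industrial chemical plate. Growth curves came from anaerobic gut bacterial monocultures in mGAM at 37 °C, seeded at OD600 0.05 with 20 µM compound (1% DMSO), and read at OD600 hourly for 24 h with the minimum OD set to 0. The value is the median of three biological replicates grown on separate days.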

[2] = system: Escherichia coli ED1a
Method in brief: as §1

[3] = system: Escherichia coli IAI1
Method in brief: as §1

[4] = system: Eubacterium rectale
Method in brief: as §1

[5] = system: Fusobacterium nucleatum subsp. animalis
Method in brief: as §1

[6] = system: Lactobacillus gasseri
Method in brief: as §1

[7] = system: Lactobacillus paracasei
Method in brief: as §1

[8] = system: Odoribacter splanchnicus
Method in brief: as §1

[9] = system: Parabacteroides distasonis
Method in brief: as §1

[10] = system: Parabacteroides merdae
Method in brief: as §1

[11] = system: Roseburia intestinalis
Method in brief: as §1

[12] = system: Streptococcus salivarius
Method in brief: as §1

Measured: growth AUC

CCOC(=O)C(C)N(C(=O)c1ccccc1)c1ccc(Cl)c(Cl)c1 (stereo not given)
active: [9] 0.733
inactive: [1] 0.971 | [2] 1.03 | [3] 0.991 | [4] 1.04 | [5] 1.02 | [6] 0.935 | [7] 1.03 | [8] 0.985 | [10] 0.939 | [11] 0.958 | [12] 0.947

COC(=O)c1c(Cl)ccc(Cl)c1OC
inactive: [1] 1.04 | [2] 1.04 | [3] 1.03 | [4] 0.969 | [5] 0.968 | [6] 0.979 | [7] 0.921 | [8] 1.04 | [9] 1.05 | [10] 1.01 | [11] 0.982 | [12] 1.04

CN(C)C(=O)c1cccnc1S(N)(=O)=O
inactive: [1] 1.03 | [2] 1.05 | [3] 1.04 | [4] 1.02 | [5] 1.02 | [6] 1.06 | [7] 1.04 | [8] 1.02 | [9] 1.01 | [10] 1 | [11] 1.03 | [12] 0.978

NC(=O)c1nn(-c2c(Cl)cc(C(F)(F)F)cc2Cl)c(N)c1S(=O)C(F)(F)F (stereo not given)
inactive: [1] 0.958 | [2] 0.964 | [3] 0.983 | [4] 1.07 | [5] 0.945 | [6] 0.937 | [7] 0.982 | [8] 0.948 | [9] 1.02 | [10] 0.962 | [11] 0.992 | [12] 0.977

CCOC(=O)/C(Cl)=C/c1cc(N2C(=O)C3=C(CCCC3)C2=O)ccc1Cl
inactive: [1] 0.97 | [2] 1 | [3] 1.02 | [4] 0.951 | [5] 0.954 | [6] 1.1 | [7] 0.473 | [8] 1.1 | [9] 0.971 | [10] 0.948 | [11] 0.981 | [12] 0.96

Oc1ccccc1
inactive: [1] 1.03 | [2] 1 | [3] 0.983 | [4] 0.983 | [5] 1.04 | [6] 1.08 | [7] 1.04 | [8] 0.984 | [9] 1.04 | [10] 1.01 | [11] 1.04 | [12] 0.987

COc1nc(OC)nc(C(=O)c2cccc(F)c2N(C)S(=O)(=O)C(F)F)n1
inactive: [1] 1.03 | [2] 0.999 | [3] 0.986 | [4] 1.18 | [5] 1.05 | [6] 1.02 | [7] 0.977 | [8] 0.892 | [9] 1.03 | [10] 0.927 | [11] 1.01 | [12] 1.02

O=C(Oc1ccccc1)n1c(C(F)(F)F)nc2cc(Cl)c(Cl)cc21
inactive: [1] 1.03 | [5] 0.71
active: [2] 0.704 | [3] 0.588 | [4] 0.635 | [6] 0.431 | [7] 0.688 | [8] 0.0297 | [9] 0.106 | [10] 0.144 | [11] 0.797 | [12] 0.342

c1ccc(CNc2ncnc3nc[nH]c23)cc1
inactive: [1] 1.06 | [2] 0.989 | [3] 1.01 | [4] 1.16 | [5] 0.943 | [6] 0.956 | [7] 1.03 | [8] 1.03 | [9] 1.05 | [10] 1.02 | [11] 0.962 | [12] 1.04

C/C=C/C=C/CCCCCCCO
inactive: [1] 0.995 | [2] 1.01 | [3] 0.983 | [4] 1.03 | [5] 1.08 | [6] 0.96 | [7] 0.984 | [8] 1.03 | [9] 0.967 | [10] 0.982 | [11] 1 | [12] 0.994

[O-][n+]1nc(-n2ccnc2)nc2ccc(Cl)cc21
inactive: [1] 1.04 | [2] 0.95 | [3] 0.956 | [4] 1.12 | [5] 1.06 | [6] 0.831 | [7] 1.01 | [8] 1.03 | [9] 0.897 | [10] 1.02 | [11] 0.984 | [12] 1

CCOc1ccc2c(c1)C(C)=CC(C)(C)N2
inactive: [1] 1.03 | [2] 1.03 | [3] 0.986 | [4] 1.06 | [5] 1.03 | [6] 0.992 | [7] 1.02 | [8] 1.07 | [9] 0.97 | [10] 1.01 | [11] 1.04 | [12] 1.06

CC(C)N(C(=O)CS(=O)(=O)[O-])c1ccc(F)cc1.[Na+]
inactive: [1] 0.982 | [2] 0.983 | [3] 0.984 | [4] 1.02 | [5] 0.956 | [6] 1.01 | [7] 0.957 | [8] 1.13 | [9] 1.02 | [10] 0.995 | [11] 1.03 | [12] 0.973

O=C(Nc1ccc(Cl)cc1C(O)c1ccccc1)c1ccncc1 (stereo not given)
inactive: [1] 1.04 | [2] 0.997 | [3] 0.958 | [4] 1.12 | [5] 1.08 | [6] 0.966 | [7] 0.943 | [8] 0.971 | [9] 0.983 | [10] 0.979 | [11] 0.994 | [12] 1

CCOC(=O)c1ccc(O)cc1
inactive: [1] 1 | [2] 0.974 | [3] 0.969 | [4] 1.07 | [5] 1.05 | [6] 0.822 | [7] 0.978 | [8] 0.988 | [9] 0.893 | [10] 0.976 | [11] 0.888 | [12] 1.01

COC(=O)C(C)Oc1ccc(Cl)cc1Cl (stereo not given)
inactive: [1] 1.01 | [2] 1.01 | [3] 0.988 | [4] 1.14 | [5] 0.95 | [6] 0.991 | [7] 1.01 | [8] 1.11 | [9] 0.996 | [10] 1.01 | [11] 0.979 | [12] 0.991

CC(CNC(=S)[S-])NC(=S)[S-].[Zn+2] (mixture of isomers)
inactive: [1] 1.04 | [2] 0.997 | [3] 0.983 | [4] 1.15 | [5] 1.08 | [6] 0.956 | [7] 1.14 | [8] 0.945 | [9] 1.01 | [10] 1.02 | [11] 0.979 | [12] 0.988

Cn1cc(C(=O)Nc2ccccc2-c2cc(F)c(F)c(F)c2)c(C(F)F)n1
inactive: [1] 0.97 | [2] 0.985 | [3] 0.987 | [4] 0.937 | [5] 0.873 | [6] 0.995 | [7] 0.943 | [8] 0.964 | [9] 0.916 | [10] 0.937 | [11] 0.997 | [12] 0.966

CCOC(=O)[C@@H](C)Oc1ccc(Oc2cnc3cc(Cl)ccc3n2)cc1
inactive: [1] 0.983 | [2] 0.997 | [3] 1.01 | [4] 1.01 | [5] 0.992 | [6] 1.03 | [7] 0.917 | [8] 0.984 | [9] 1.02 | [10] 0.99 | [11] 1.01 | [12] 1.04

CCCCCC(C)OC(=O)COc1ccc(Cl)c2cccnc12 (stereo not given)
inactive: [2] 0.933 | [3] 0.989 | [5] 1.01 | [6] 0.865 | [7] 0.925 | [8] 1 | [10] 0.943 | [11] 0.931 | [12] 0.877
active: [1] 0.795 | [4] 0.177 | [9] 0.741

Cc1cc(C2CC2)nc(Nc2ccc(O)cc2)n1
inactive: [1] 0.998 | [2] 0.989 | [3] 1.01 | [4] 0.903 | [5] 0.955 | [6] 1.19 | [7] 1.01 | [8] 0.965 | [9] 1.03 | [10] 0.982 | [11] 1.01 | [12] 1.01

O=C(O)Cc1cccc2ccccc12
inactive: [1] 0.941 | [2] 0.959 | [3] 0.991 | [4] 1.02 | [5] 1.01 | [6] 0.949 | [7] 1.02 | [8] 0.953 | [9] 0.987 | [10] 1.01 | [11] 1.04 | [12] 0.99

CCc1cccc(C)c1N(C(=O)C(=O)O)[C@@H](C)C(=O)O
inactive: [1] 1.02 | [2] 1.01 | [3] 0.988 | [4] 1.12 | [5] 1.03 | [6] 0.853 | [7] 1.01 | [8] 0.95 | [9] 0.809 | [10] 1.03 | [11] 0.973 | [12] 0.943

FC(F)(F)C(=NOCC1OCCO1)c1ccc(Cl)cc1
inactive: [1] 1.02 | [2] 1.01 | [3] 1.04 | [4] 1.06 | [5] 1.08 | [6] 1.01 | [7] 1.07 | [8] 1.04 | [9] 1 | [10] 1.03 | [11] 1.17 | [12] 1.02

O=C(Nc1ccc(O)cc1-c1ccc(Cl)cc1)c1cccnc1Cl
inactive: [1] 0.924 | [2] 0.986 | [3] 0.976 | [4] 0.962 | [5] 0.916 | [6] 1.02 | [7] 1 | [8] 0.872 | [9] 1.01 | [10] 0.994 | [11] 1.02 | [12] 1.03
